Source: PubChem (several laboratories)
H9c2 TAG inh: inhibitors of triacylglycerol accumulation | inhibition, % at 12.5 µM | actives 0.66% (n = 230,000) | H9c2 cells, Nile Red lipid (TAG) fluorescence; cells loaded with 200 µM oleic acid;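 active = pattern-corrected inhibition of lipid staining of at least 50% with the nuclear-stain viability signal not falling by more than 50%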;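 also: 0% = DMSO wells and 100% = triacsin C control wells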
Jurkat NFkB inh: lowers PMA/ionomycin-induced NF-kB signal in Jurkat cells; actives 0.53% (n = 330,000); PMA/ionomycin-induced NF-kB luciferase reporter, luminescence; inhibition, % at 4 µM; in the data active = inhibition above about 50%
aSyn UTR inh: 5' untranslated region of α-synuclein, MLPCN primary screen | alpha-synuclein 5'UTR reporter, inhibitor activity | inhibition, % (tested at 7.5 µM) | actives 0.82% (n = 300,000); in the data active = inhibition above about 60%;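 also: H4 neuroglioblastoma cells stably carrying SNCA 5'UTR luciferase fusion; 0% = DMSO wells and 100% = positive control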
Shn3 inh set2: reduces Shn3 3'UTR luciferase signal in osteoblasts. Clone20 osteoblast Shn3 3'UTR firefly luciferase, 24 h. inhibition, % at 12.5 µM. actives 0.52% (n = 360,000);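 active = mean inhibition of at least 75% with every replicate also reaching 75%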;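 also: 0% = median of neutral control wells and 100% = pilot-screen positive control compound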
697 NFkB inh: inhibitors of the PMA/ionomycin-induced NF-kB reporter in 697 B cells | inhibition, % at 4 µM | actives 0.33% (n = 330,000) | 697 B-cell NF-kB luciferase reporter, 16 h; in the data active = inhibition above about 35%
Gli-Sufu antag: blocks Gli-Sufu signaling in a luciferase reporter | Sufu-KO-LIGHT fibroblasts, Gli luciferase reporter luminescence | actives 0.74% (n = 340,000) | inhibition, % at 5 µM | AID 588413;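 active = inhibition above about 55%, limit read from the data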;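 also: 0% = DMSO-treated cells and 100% = wells with medium but no cells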
Gli antag conf: Gli-SUFU antagonism confirmation, single concentration | Sufu-KO-LIGHT cells, Gli luciferase reporter, luminescence | actives 40% (n = 2,500) | inhibition, % at 5 µM | shares compounds with Gli-Sufu antag;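 active = mean inhibition at 5 µM reaching about 45%, limit read from the data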;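 also: plate controls were DMSO-treated cells for no effect and wells lacking cells for full effect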
SufuKO cytotox: counter-screen for Gli-SUFU antagonists: cytotoxicity; shares compounds with Gli-Sufu antag; actives 32% (n = 2,500); AID 651994; Sufu-KO-LIGHT cells cytotoxicity, ATP luminescence; cytotoxicity, % at 5 µM;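 active = mean cytotoxicity at 5 µM above about 25%, limit read from the data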;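 also: cells exposed to compound overnight for roughly 16 to 18 hours; plate controls were DMSO wells with cells for no effect and medium without cells for full effect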
Wnt3a cs: Wnt3a reporter inhibition counter-screen | inhibition, % at 6.25 µM | shares compounds with Gli-Sufu antag | actives 20% (n = 2,500) | Wnt-LIGHT cells, Wnt3a-driven luciferase reporter, luminescence;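 active = mean inhibition above about 25%, limit read from the data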
* marks the source's active call; other numbers are inactive results; ? = inconclusive; . = not tested or not shown. Rows were chosen to be rich in hits. Some 2.3% of all compounds tested hit in one or more screens of this group.

SMILES	H9c2 TAG inh	Jurkat NFkB inh	aSyn UTR inh	Shn3 inh set2	697 NFkB inh	Gli-Sufu antag	Gli antag conf	SufuKO cytotox	Wnt3a cs
COc1ccc(-c2nnn(Cc3ccccc3F)n2)cc1	-6	-104	-207	-47	-144	3	.	.	.
O=C(NCc1cc2ccccc2[nH]1)C1CCC(=O)N(CCCN2CCCC2=O)C1 (stereo not drawn)	.	-10	-16	-14	-22	59*	14	14	-57
CC(C)C(C)(C#N)NC(=O)CSc1nnc(-c2ccncc2)n1Cc1ccccc1 (stereo not drawn)	4	-2	9	0	-20	95*	22	7	-12
Cc1nc2cc(N3CCN(C)CC3)c(NC(=O)Cc3ccccc3)cc2c(=O)n1Cc1ccccc1	11	6	-15	25	-25	54	49*	10	-14
CC(C)(C)OC(=O)[C@H](Cc1ccccc1)NC(=O)c1nc[nH]c1C(=O)N[C@@H](Cc1ccccc1)C(=O)OC(C)(C)C	-10	21	22	16	9	8	.	.	.
Cc1cccc(OCCC(=O)Nc2ccc(C)c(S(=O)(=O)N3CCCCC3)c2)c1	-24	.	14	15	.	62*	22	22	-32
Cc1ccc(CNC(=O)CSc2ncn[nH]2)cc1	.	4	0	-12	6	6	.	.	.
Cc1ccc(CNC(=O)CN(c2ccc(C)cc2)S(=O)(=O)c2c(C)n[nH]c2C)cc1	.	3	5	4	-5	57*	26	9	37*
COc1ccc(Nc2c3ccccc3nc3ccccc23)cc1	.	15	-55	68	-90	55	56*	31*	-38
CC(=O)Nc1ccc(NC(=O)CSc2nc(=O)n(Cc3ccncc3)c3c2CCC3)cc1	11	5	4	6	12	-5	.	.	.
Cn1c(NC(=O)c2ccc(F)cc2)nc2ccccc21	5	-119	-103	-66	-167	-86	.	.	.
COc1ccccc1CNC(=O)COC(=O)c1n[nH]c2ccccc12	18	-7	15	17	-5	-21	.	.	.
Oc1ccc(COCc2ccccc2)c2cccnc12	63	-14	?	51	-67	-12	.	.	.
Cc1nc2c(-c3ccc(Cl)cc3)cnn2c(N)c1-c1ccc(F)cc1	.	-51	-55	-40	-248	63*	81*	18	84*
COc1ccccc1N1CCN(C(=O)c2c(-c3ccccc3Cl)noc2C)CC1	-14	25	-6	-10	-13	6	.	.	.
CCCC(=O)N(Cc1cc(=O)[nH]c2ccccc12)c1ccc(C)cc1C	.	-7	-10	8	-20	-1	.	.	.
CCC(/C=C1\Sc2ccc(OC)cc2N1CC)=C\c1sc2ccc(OC)cc2[n+]1CCCS(=O)(=O)[O-]	.	-6	27	75	18	70*	82*	40*	5
CN(C(=O)CCc1ccccc1F)C1CCCN(Cc2ccccc2F)C1 (stereo not drawn)	-8	-17	4	20	-14	-1	.	.	.
CS(=O)(=O)N1CCN(CC2CC3C=CC2C3)CC1 (stereo not drawn)	14	3	12	-3	10	-2	.	.	.
CC(C)(C)C(=O)Nc1cc(S(=O)(=O)N2CCCCC2)ccc1N1CCCCC1	-17	12	9	84*	8	55	27	0	-18
COc1ccc(S(=O)(=O)NC2CCCCCC2)cc1C(N)=O	-4	6	0	16	-3	63*	7	25	-50
CCCC1=Nc2cc(C(=O)N3CCCC3)ccc2Sc2ccc(C)cc21	.	-2	1	1	-9	53	34	3	15
CCOC(=O)c1sc(N(Cc2ccccc2)C(=O)CCl)nc1C	.	-7	-6	-17	7	16	.	.	.
